According to article PMC5540273 (PLoS ONE, 2017):

Legend:
Conditions in all cases: concentration: 1 μM, replicates: in singlicate; n = 1
[1] = test system: SRPK2
[2] = test system: SRPK3
[3] = test system: STK16
[4] = test system: STK33
[5] = test system: STK35
[6] = test system: STK36
[7] = test system: STK39
[8] = test system: SYK
[9] = test system: SgK110
[10] = test system: T1, TAK1
T1 construct: gene MAP3K7
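Also: KINOMEscan kinase panel screen.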

## COc1ccc(Nc2nccc(N3CCC(NC(=O)c4cc5ccccc5s4)C3)n2)cc1 (centres unmarked) [GSK1379738]
[1]
  %Inh: 0%
[2]
  %Inh: 0%
[3]
  %Inh: 19%
[4]
  %Inh: 0%
[5]
  %Inh: 0%
[6]
  %Inh: 0%
[7]
  %Inh: 0%
[8]
  %Inh: 13%
[9]
  %Inh: 0%
[10]
  %Inh: 0%

## Nc1nccc(-c2c(-c3ccc(F)cc3)ncn2C2CCN(Cc3ccccc3)CC2)n1 [SB-219980]
[1]
  %Inh: 0%
[2]
  %Inh: 0%
[3]
  %Inh: 0%
[4]
  %Inh: 33%
[5]
  %Inh: 79%
[6]
  %Inh: 29%
[7]
  %Inh: 0%
[8]
  %Inh: 0%
[9]
  %Inh: 0%
[10]
  %Inh: 7%

## CCn1c(-c2ccccc2)nc2cnccc21 [SB-733416]
[1]
  %Inh: 0%
[2]
  %Inh: 5%
[3]
  %Inh: 0%
[4]
  %Inh: 0%
[5]
  %Inh: 7%
[6]
  %Inh: 0%
[7]
  %Inh: 8%
[8]
  %Inh: 17%
[9]
  %Inh: 0%
[10]
  %Inh: 0%

## COc1ccc(Nc2nccc(NCCNC(=O)Nc3cc(C)ccc3C)n2)cc1 [GSK1379899]
[1]
  %Inh: 0%
[2]
  %Inh: 10%
[3]
  %Inh: 0%
[4]
  %Inh: 0%
[5]
  %Inh: 0%
[6]
  %Inh: 0%
[7]
  %Inh: 0%
[8]
  %Inh: 24%
[9]
  %Inh: 0%
[10]
  %Inh: 0%

## CS(=O)(=O)Cc1ccc(Nc2nccc(-c3c(-c4cccc(NC(=O)C5CCCCC5)c4)nn4ncccc34)n2)cc1 [GSK350559]
[1]
  %Inh: 0%
[2]
  %Inh: 0%
[3]
  %Inh: 12%
[4]
  %Inh: 4%
[5]
  %Inh: 9%
[6]
  %Inh: 81%
[7]
  %Inh: 37%
[8]
  %Inh: 4%
[9]
  %Inh: 0%
[10]
  %Inh: 2%
